Screening data as filed in PubChem.
Rows were chosen to be rich in hits. Some 5.3% of all compounds tested hit in one or more screens of this group.
MT1-MMP txn act – activates MT1-MMP transcription. AID 750. 0.16% of 86,000 active. HT1080 MT1-MMP promoter luciferase reporter, luminescence, overnight; stronger effect = higher value. activation factor at 10 µM;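 active = activation factor of at least 2 for MT1-MMP transcription at 10 µM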
PostGolgi ctrl – yeast control strain growth, post-Golgi counter-screen; efflux-deficient yeast background strain, growth absorbance A615, 16 h; inhibition, % at 10 µM; 5% of 98,000 active
Measles CPE – protection of cells from measles virus. Measles virus-infected cells, CPE protection, absorbance. protection (pct of control), % at 4 µM. 1.5% of 140,000 active. AID 841; in the data active = protection mostly above about 24%, no sharp cut-off; inactive = mostly below about 26%
PostGolgi yeast – growth inhibition of a yeast mutant, post-Golgi transport screen; post-Golgi transport phenotypic cell assay; inhibition, % at 10 µM; 0.9% of 98,000 active;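 also: yeast cells grown in 1536-well plates; yeast grown about 18 h at 30C before absorbance read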
Starred values were filed as active, the others as inactive; nt = no result shown. Rule as the data show it, unless noted: active = inhibition above about 30%; inactive = the rest.

SMILES	MT1-MMP txn act	PostGolgi ctrl	Measles CPE	PostGolgi yeast
S=c1[nH]nc(-c2cccnc2)n1Cc1ccccc1	1.1	6.5	49.7*	-0.2
CCOC(=O)c1c(C)[nH]c2c1cc(O)c1ccccc12	1.7	7.3	1.9	2.9
CCOC(=O)c1cnc(-n2nc(C)cc2C)nc1NCCc1ccccc1	1	39.5*	27.1	6.5
Cc1ccc(S(=O)(=O)N2CN(Cc3ccco3)c3nc4ccccc4nc32)cc1	1.1	19.9	2.2	-1.6
O=S(=O)(Nc1ncn[nH]1)c1ccc(Cl)cc1	1.1	19.1	30.2	3.9
Cc1cccc(-n2ncc3c(NCc4cccs4)ncnc32)c1	1.8	42.5*	5.1	5.6
CC(=O)N1CCN(S(=O)(=O)c2ccc(C)cc2)C1C(C)C (centres undefined)	1	-9.2	1.5	5.6
CCCN(CCC)CCNC(=O)C(NS(=O)(=O)c1ccc2c(c1)CCC(=O)N2)c1ccccc1 (centres undefined)	1.1	31.3*	2.1	-15.5
O=C(CSc1nc2ccccc2c(=O)n1Cc1ccco1)c1ccccc1	1.3	31.3*	10.0	-3.9
O=C(CCSc1ccc(Cl)cc1)N1CCN(c2ncccn2)CC1	1.7	6.0	10.3	14.0
CN(/C(=N/S(=O)(=O)c1cccs1)c1ccccc1)c1ccccc1	nt	nt	29.4*	nt
Cc1cc2nc(SCC(=O)N(C)C)c3c(c2cc1C)CCCC3	nt	30.9*	nt	0.3
O=C(CN1C(=O)/C(=C/c2cccc(Br)c2)SC1=S)N1CCCC1	nt	nt	3.5	nt
Cc1nn(Cc2cccc(C(=O)NCC(C)C)c2)c(C)c1Br	1.3	nt	27.2*	nt
C=C(C)[C@H]1CC=C(C)/C(=N/NC(=O)CNc2ccccc2OC)C1	nt	54.0*	15.7	17.7
CC(C)C(c1nnnn1C(C)(C)C)N1CCN(c2cccc(Cl)c2)CC1 (centres undefined)	1.2	90.1*	16.6	5.7
O=C(NCc1ccco1)c1cccc(NC(=O)c2ccccc2)c1	nt	8.8	15.2	-6.8
COc1ccc(/C=c2\s/c(=C/C(=O)c3ccc(C)cc3)[nH]c2=O)cc1OC	nt	nt	10.2	nt
Cc1ccc(C(=O)Nc2ccc3cn[nH]c3c2)cc1S(=O)(=O)N1CCCCC1	2.1*	5.3	0.7	5.9
O=C(Nc1nc(-c2ccccc2)cs1)c1cccs1	1.8	0.0	1.1	-9.0
COc1ccc(NC(=S)N2CCN(C(=O)C3CCCO3)CC2)c(OC)c1 (centres undefined)	nt	nt	6.5	nt
COc1ccc(-c2cc(-c3ccc(OC)cc3)[nH]n2)cc1	1.6	33.4*	8.8	19.6
Cc1ccc(C)c(Cc2c(C)nc3c(C(=O)N4CCOCC4)cnn3c2C)c1	1	3.9	39.8*	-4.9
COC(=O)CCCCCN1C(=O)NC(CC2CC2)C(C(=O)OCc2ccccc2)=C1C (centres undefined)	1.1	nt	nt	nt
CC(C)(C)C(=O)NC(=S)Nc1ccccc1C(=O)Nc1ccccc1	nt	0.6	3.0	-4.6
SMILES	MT1-MMP txn act	PostGolgi ctrl	Measles CPE	PostGolgi yeast
Cc1ccc2cc3cc(C(=O)NCc4ccc5c(c4)OCO5)oc3nc2c1	0.9	8.0	33.9*	-3.2
Cc1nc(-c2cccnc2)sc1C(=O)Nc1ccc(Cl)cc1	nt	3.5	33.0*	-0.1
CCOC(=O)c1c(-c2ccc(OC)cc2)csc1NC(=O)CSc1ncnc2sccc12	nt	nt	43.2*	nt
C/C(=N\NC(=S)Nc1cccc(C)c1)c1ccccc1	nt	32.9*	14.6	-1.0
C=CCn1c(COc2ccccc2)nnc1SC(C)C(=O)N/N=C/c1cc(Cl)ccc1O (centres undefined)	nt	11.0	9.2	0.9
CC(C)c1[nH]nc2c1C(c1cccnc1)C(C#N)=C(N)O2 (centres undefined)	1.1	4.4	43.7*	5.5
CCC(C)Sc1nc2c(c(=O)[nH]c(=O)n2C)n1Cc1ccc(Cl)cc1 (centres undefined)	1.1	46.3*	33.9	5.7
CCOC(=O)C(=CNc1cccc(C)c1C)C(=O)OCC	nt	5.7	1.1	-2.9
CCc1c(C)nc2c(C#N)c(C)[nH]n2c1=O	1.2	-3.3	9.0	-9.3
Cc1ccc(C2C=C(c3ccccc3OC(F)F)Nc3ncnn32)cc1 (centres undefined)	1.1	21.7	3.0	0.5
C=C(C)C1Cc2c(C)nn(-c3cccc4ccccc34)c2C1 (centres undefined)	1.3	40.4*	23.3	9.9
CCOC(=O)C[N+](CC)(CC)CC#Cc1ccccc1	nt	nt	32.6	nt
COc1ccc(NS(=O)(=O)c2cccc(NC(=O)c3ccc(S(=O)(=O)N4CCCCCC4)cc3)c2)cc1	nt	nt	5.0	nt
O=C(CSc1n[nH]c(-c2ccc(Cl)cc2Cl)n1)Nc1ccccn1	nt	32.6*	5.2	-2.5
COc1cnn(Cc2ccccc2)c(=O)c1SCc1ccccc1	nt	nt	2.5	nt
O=C(OCCN1C(=O)c2ccccc2C1=O)c1cc(S(=O)(=O)N2CCOCC2)ccc1Cl	0.9	6.1	74.0*	-9.2
O=C(NC(NNc1ccc([N+](=O)[O-])cc1)(C(F)(F)F)C(F)(F)F)c1ccc(F)cc1	nt	nt	3.0	nt
COc1ccc(-c2cnc(N)nc2-c2ccc(OC)cc2O)cc1	1.2	28.2	19.1	-5.9
CN(C)c1ccc(N/C=C/C(=O)C(C)(C)C)cc1	1.2	6.8	52.7*	5.3
N#Cc1nc(-c2cccs2)oc1NCCc1ccccc1	1.5	34.5*	27.3	0.2
CSc1ccc(S(=O)(=O)Nc2ccc3c(c2)OCCO3)cc1	nt	21.4	42.4*	-5.5
O=C(O)c1cc2c(s1)-c1ccccc1CC2	nt	nt	10.1	nt
CC(C)c1ccc(C2CC(c3ccc(Br)cc3)=NN2C(N)=S)cc1 (centres undefined)	nt	nt	8.1	nt
COC(=O)c1cc(Br)ccc1OC(=O)c1cccnc1	1.1	-0.3	11.6	4.6
CCOC(=O)C1=Nc2ccccc2C1=[N+]=[N-]	1	100.9*	2.5	106.3*
SMILES	MT1-MMP txn act	PostGolgi ctrl	Measles CPE	PostGolgi yeast
O=C(Nc1ccc(S(=O)(=O)Nc2ccc(Cl)cc2)cc1)C1CCCO1 (centres undefined)	0.9	4.6	39.6*	-19.6
Cc1ccccc1OCc1nnc2c3cnn(C)c3ncn12	1.5	34.2*	5.5	-9.0
CCSc1nnc(Cn2c(=O)sc3ccccc32)n1C	1.1	3.7	5.8	0.5
Cc1ccc(Cl)cc1N1CCN(Cc2nnnn2C2CCCCC2)CC1	nt	57.5*	2.9	5.1
CN(C)S(=O)(=O)c1cccc(NC(=O)COC(=O)CCc2nc3ccccc3s2)c1	1.2	-2.6	6.4	-0.2
CCC1=C2CC[C@H]3C(=O)N(CC)C(=O)[C@H]3[C@H]2[C@@]2(Cc3ccccc3)C(=O)N(CC3CC3)C(=O)N2C1=O	1.1	nt	nt	nt
Cc1cccc2nc(=S)n(C(=O)c3ccco3)n12	2.1*	4.8	4.8	-0.8
Cc1ccc(/C=C/C2=NN(Cc3ccc(Cl)c(Cl)c3)C(=O)CC2)cc1	1.2	43.7*	22.7	-1.2
CC(=O)N(Cc1c(C)nn(-c2ccccc2)c1Cl)c1ccc(Cl)cc1	nt	35.0*	0.5	15.4
Clc1ccc(CON/C=N/c2ncnc3sccc23)cc1	nt	-2.1	7.3	3.1
COC(=O)c1ccc(C(NC(=O)OCc2ccccc2)/C(I)=C/[C@@H](C)C(=O)O)cc1 (some centres undefined)	1	nt	nt	nt
CCOc1ccccc1NC(=O)CN(c1ccc(C)cc1)S(=O)(=O)c1c(C)noc1C	1.1	39.2*	4.0	-1.5
Cc1cc(C)n(-c2nc3ccccc3nc2Nc2ccc3c(c2)OCO3)n1	1.1	21.6	42.1*	3.7
